HT1080 IDH1KD tx = kills HT-1080 cells with IDH1 knockdown. HT-1080 IDH1 knockdown viability, ATP luminescence, 48 h. Potency, µM (top dose mostly 46.1 µM), inactives show top-dose activity, negative = toxicity, most hits filed as cytotoxic. 360,000 compounds, 2% hits. AID 686971;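 further: 0% = DMSO wells and -100% = cell-free medium wells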
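Luminescent ATP read-out (CellTiter-Glo, 10 min at room temperature) after 48 h compound exposure at 37 °C gave viability of IDH1-knockdown HT-1080 cells. Activity was normalised to DMSO and cell-free wells, then fitted as concentration-response curves.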
KB-V1 MDR tox = kills drug-selected multidrug resistant KB-V1 cells; KB-V1 MDR cells viability, CellTiter-Glo, 72 h; Potency, µM (top dose mostly 46.1 µM), most hits filed as cytotoxic; 400,000 compounds, 3.4% hits; AID 1347076; further: on the % scale 0 is the no-effect control and ±100 the full control effect; nearly all actives have a fitted effect of over 60% in size
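In this primary screen, KB-V1 cells overexpressing P-gp are incubated with library compounds (lowest to highest concentration) for 72 h at 37 degrees C before a luminescent ATP viability read.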
KB-3-1 cytotox = kills parental KB-3-1 adenocarcinoma cells | KB-3-1 viability, CellTiter-Glo ATP luminescence, 72 h | Potency, µM (highest dose often 46.1 µM), hits mostly cytotoxic | 400,000 compounds, 1.4% hits | AID 1347075; further: on the % scale 0 is the no-effect control and ±100 the full control effect; nearly all actives have a fitted effect of over 60% in size
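Multi-concentration cytotoxicity screen in KB-3-1 cells grown in DMEM lacking phenol red with 10% FBS. After 72 h at 37 °C with compound, ATP-dependent luminescence was recorded.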
HT1080-NT tox = kills 2HG-producing HT-1080-NT fibrosarcoma cells. HT-1080-NT fibrosarcoma viability, CellTiter-Glo ATP luminescence, 48 h. AID 686970. 360,000 compounds, 1.6% hits. Potency, µM (highest dose often 46.1 µM), inactives show top-dose activity, negative = less viability, hits mostly cytotoxic;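 further: NT is the 2HG producing partner of a matched IDH1 knockdown line; 0% = DMSO-treated cells and -100% = media-only wells without cells; nearly all actives have a fitted effect of over 55% in size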
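HT-1080-NT; 750 cells/well; 5% FBS RPMI; 48 h compound, 37 degrees C; CellTiter-Glo luminescence; curve fitting and curve-class assignment.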
MCF10A rerep = DNA re-replication induction in MCF 10a cells; MCF 10A DNA re-replication, Hoechst nuclear intensity, 48 h; Potency, µM (titrated, usually from 46.1 µM), for the others: at the top dose activity, positive = re-replication, actives largely listed as activators; 350,000 compounds, 2.9% hits; further: % of control where 0% means no effect; nearly all actives have a fitted effect of over 50% in size
SW480 rerep = induces DNA re-replication in SW480 colon adenocarcinoma cells | SW480 DNA re-replication, Hoechst DNA content imaging, 48 h | Potency, µM (top dose mostly 46.1 µM), inactives show top-dose re-replication activation, actives largely listed as activators | 340,000 compounds, 1.8% hits; further: % of control where 0% means no effect; nearly all actives have a fitted effect of over 55% in size
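250 cells/well; 23 nL cpd via pin tool; 48 hr, 37 C, 5% CO2; Hoechst 40 min; imager read of total nuclear intensity, ex 405/em 500-530 nm.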
Numbers without * were called inactive; ! = a repeat was not active; [ ] = another dose, or the depositor's remark. This is a sample that favours compounds with a hit; in the whole collection about 8% have one here. The call rests on the fitted dose curve; in most records, active means well fitted curve in the direction sought with a large enough effect; inconclusive means small, poorly fitted or top-dose-only effect, or another doubt; inactive means no such curve, though single readings can be large; an effect the other way counts as inactive or inconclusive. Potency means the concentration at half of the fitted maximal effect.

COc1ccc(C(=O)NCc2ccc3c(c2)OCO3)cc1S(=O)(=O)N(C)Cc1ccccc1 was read as HT1080 IDH1KD tx -10%, KB-V1 MDR tox 9.2µM*, KB-3-1 cytotox inactive, HT1080-NT tox -9%, MCF10A rerep 1% and SW480 rerep -2%.
`O=S(=O)(c1cccc(Br)c1)N1CCN(c2nc(-c3cccs3)nc3ccccc23)CC1` gave KB-V1 MDR tox inactive and KB-3-1 cytotox inactive.
Screening Cc1ccc(N(C(=O)Cc2c[nH]c3ccccc23)C(C(=O)NC2CCCCC2)c2ccco2)cc1 (configuration not stated) returned HT1080 IDH1KD tx inconclusive, KB-V1 MDR tox 16µM*, KB-3-1 cytotox inconclusive, HT1080-NT tox inconclusive, MCF10A rerep inconclusive and SW480 rerep inconclusive.
COc1ccc(C(=O)/C=C/C(=O)N(CC(=O)NC2CCCCC2)Cc2ccc(F)cc2)c(O)c1 was read as HT1080 IDH1KD tx -25%, KB-V1 MDR tox 16µM*, KB-3-1 cytotox inconclusive, HT1080-NT tox -19%, MCF10A rerep inconclusive and SW480 rerep inconclusive.
COc1cccc(NC(=O)c2ccccc2OCC(=O)Nc2ccc(Br)cc2)c1 was read as KB-V1 MDR tox inactive and KB-3-1 cytotox inactive.
`CSc1cccc(NC(=O)C(=O)NCc2ccccc2)c1` gave HT1080 IDH1KD tx -1%, KB-V1 MDR tox inactive, KB-3-1 cytotox inactive, HT1080-NT tox -25%, MCF10A rerep -1% and SW480 rerep -8%.
Screening O=C(Nc1cccc([N+](=O)[O-])c1)Nc1cccc([N+](=O)[O-])c1 returned HT1080 IDH1KD tx inconclusive, KB-V1 MDR tox inactive, KB-3-1 cytotox inactive, HT1080-NT tox inconclusive, MCF10A rerep 23% and SW480 rerep 8%.
Screening CCOC(=O)c1cccc(NC(=O)c2cc3cc4ccc(C)cc4nc3o2)c1 returned KB-V1 MDR tox inactive and KB-3-1 cytotox inactive.
For Oc1cccc(Nc2nc(O)c(/C=C3\C=Nc4ccccc43)s2)c1 the results were HT1080 IDH1KD tx inconclusive, KB-V1 MDR tox inactive, KB-3-1 cytotox inactive, HT1080-NT tox inconclusive, MCF10A rerep inconclusive and SW480 rerep inconclusive.
For CC1CCN(C(=O)/C(=C/c2ccccc2Cl)c2ccccc2)CC1 the results were HT1080 IDH1KD tx inconclusive, KB-V1 MDR tox inactive, KB-3-1 cytotox inactive, HT1080-NT tox inconclusive, MCF10A rerep 16µM* and SW480 rerep -1%.
`O=P(Cc1cccc2ccccc12)(c1ccccc1)c1ccccc1` gave HT1080 IDH1KD tx -8%, KB-V1 MDR tox inactive, KB-3-1 cytotox inactive, HT1080-NT tox 2%, MCF10A rerep 2% and SW480 rerep 2%.
`CCc1ccc(-c2cn(C3CCCCC3)c(=S)[nH]2)cc1` gave HT1080 IDH1KD tx inconclusive, KB-V1 MDR tox inconclusive, KB-3-1 cytotox inactive, HT1080-NT tox 0%, MCF10A rerep inconclusive and SW480 rerep 3%.
`Cc1ccc(NC(=O)CCC(=O)NNC(=O)COc2ccc([N+](=O)[O-])cc2)c(C)c1` gave HT1080 IDH1KD tx 3%, KB-V1 MDR tox inactive, KB-3-1 cytotox inactive, HT1080-NT tox 2%, MCF10A rerep 1.6µM* and SW480 rerep 2%.
Screening Cc1ccc(CNC(=O)Cn2c(=O)n(-c3cccc(Cl)c3)c(=O)c3sc4ccccc4c32)cc1 returned KB-V1 MDR tox inactive and KB-3-1 cytotox inactive.
O=C1[C@@H]2Cc3ccccc3CN2C(=O)N1c1cccc(F)c1 was read as HT1080 IDH1KD tx 0%, KB-V1 MDR tox inactive, KB-3-1 cytotox inactive, HT1080-NT tox 27%, MCF10A rerep 16% and SW480 rerep -4%.
O=S(=O)(c1ccc(Cl)cc1)N1CCN(S(=O)(=O)N2CCCCCC2)CC1 was read as HT1080 IDH1KD tx 20%, KB-V1 MDR tox inactive, KB-3-1 cytotox inactive, HT1080-NT tox 10%, MCF10A rerep -3% and SW480 rerep -2%.
Screening Cc1ccc[n+](C(C)C(=O)Nc2ccc(C)c(C)c2)c1 (configuration not stated) returned HT1080 IDH1KD tx -12%, KB-V1 MDR tox inactive, KB-3-1 cytotox inactive, HT1080-NT tox 2%, MCF10A rerep 0.23µM* and SW480 rerep -27%.
COc1ccc(-c2csc3nc(-c4cccnc4)nc(Cl)c23)cc1OC was read as HT1080 IDH1KD tx inconclusive, KB-V1 MDR tox inactive, KB-3-1 cytotox inactive, HT1080-NT tox -26%, MCF10A rerep 18µM* and SW480 rerep inconclusive.
COC(=O)NC(=C(Cl)Cl)S(=O)(=O)c1ccccc1 was read as HT1080 IDH1KD tx -3%, KB-V1 MDR tox 18µM*, KB-3-1 cytotox 16µM*, HT1080-NT tox -2%, MCF10A rerep 7.3µM* and SW480 rerep inconclusive.
COc1ccc(OCC(O)CN2CCC(CN3C(=O)c4cccc5cccc(c45)C3=O)CC2)cc1 (configuration not stated) was read as HT1080 IDH1KD tx inconclusive, KB-V1 MDR tox inactive, KB-3-1 cytotox inactive, HT1080-NT tox 23µM*, MCF10A rerep 12% and SW480 rerep inconclusive.
`N=c1ccn(Cc2cccc(F)c2)cc1` gave HT1080 IDH1KD tx -22%, KB-V1 MDR tox inactive, KB-3-1 cytotox 23µM*, HT1080-NT tox inconclusive, MCF10A rerep -3% and SW480 rerep inconclusive.
`COc1ccccc1-c1cc(NC(C)=O)c2ncc(-c3ccccc3)n2c1` gave HT1080 IDH1KD tx inconclusive, KB-V1 MDR tox inconclusive, KB-3-1 cytotox inactive and HT1080-NT tox 23µM*.
For O=c1cc(CN2CCN(C/C=C/c3ccccc3)CC2)c2cc(O)c(-c3ccccc3)cc2o1 the results were HT1080 IDH1KD tx 16%, KB-V1 MDR tox inactive, KB-3-1 cytotox inconclusive, HT1080-NT tox 6%, MCF10A rerep 13% and SW480 rerep 18µM*.
For Cc1ccc(C)c(NC(=O)C(Sc2ncnc3ccccc23)c2ccccc2)c1 (configuration not stated) the results were HT1080 IDH1KD tx 3%, KB-V1 MDR tox 16µM*, KB-3-1 cytotox inactive, HT1080-NT tox -5%, MCF10A rerep inconclusive and SW480 rerep 14%.
`CCC1(c2ccc(F)cc2)NC(=O)N(CC(=O)N2CCN(S(=O)(=O)c3ccc(C)cc3C)CC2)C1=O` (configuration not stated) gave HT1080 IDH1KD tx 0%, KB-V1 MDR tox inactive, KB-3-1 cytotox inconclusive, HT1080-NT tox -23%, MCF10A rerep 11% and SW480 rerep -4%.
`COC(=O)CN(C)C(=O)c1ccccc1OC1CCN(S(C)(=O)=O)CC1` gave HT1080 IDH1KD tx 9%, KB-V1 MDR tox inactive, KB-3-1 cytotox inactive, HT1080-NT tox -12%, MCF10A rerep 0% and SW480 rerep -3%.
`CN(C)CCCC1Sc2ccccc2Sc2ccccc21` (configuration not stated) gave HT1080 IDH1KD tx inconclusive, KB-V1 MDR tox inactive, KB-3-1 cytotox inconclusive, HT1080-NT tox 23µM*, MCF10A rerep 9% and SW480 rerep inconclusive.

Bioassay records (PubChem BioAssay)
